Holding throughout (assay): DAPPL (digital affinity profiling via proximity ligation, sequencing); 10 mM Tris-HCl pH 7.5, 50 mM NaCl, 1 mM DTT, 4% glycerol, room temperature, 30 min; GST-TFs on glutathione beads, 16-mer random dsDNA library, 0.1% formaldehyde crosslink after washing; high values mean tight binding
What all share (conditions): protein: recombinant; tags: N-terminal GST; dsDNA, one strand shown

For one assay, the target named is T1, FLI1 (Homo sapiens, UniProt Q01543 1-452).
T1 sequence: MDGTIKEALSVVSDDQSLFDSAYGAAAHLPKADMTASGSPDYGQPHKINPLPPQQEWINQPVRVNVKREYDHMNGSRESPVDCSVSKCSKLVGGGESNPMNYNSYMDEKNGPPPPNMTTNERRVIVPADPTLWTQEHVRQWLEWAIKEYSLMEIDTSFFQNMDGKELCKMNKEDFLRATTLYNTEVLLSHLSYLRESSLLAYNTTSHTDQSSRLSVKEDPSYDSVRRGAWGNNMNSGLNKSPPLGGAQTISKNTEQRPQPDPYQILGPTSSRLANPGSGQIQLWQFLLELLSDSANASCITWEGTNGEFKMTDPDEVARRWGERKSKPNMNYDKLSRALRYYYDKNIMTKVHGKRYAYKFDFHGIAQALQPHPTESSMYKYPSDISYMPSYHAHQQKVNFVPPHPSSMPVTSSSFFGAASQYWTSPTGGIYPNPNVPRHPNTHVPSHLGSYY
The method, boiled down: (§1)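 Human transcription factors carrying a GST fusion were produced in yeast, bound to glutathione beads, tagged with DNA barcodes and pooled together with a tag-only sample. Each pool was held with 200 nmole of a random double-stranded 16-mer DNA library in Tris/NaCl/DTT/glycerol buffer for 30 min at room temperature, then washed, crosslinked in 0.1% formaldehyde, proximity-ligated with BsaI/T4 ligase (1 h, 37 °C), PCR-amplified and sequenced on an Illumina NextSeq500. Binding signal is the read frequency of each hexamer for a given factor divided by its frequency in the tag-only sample.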

The next assay deals with T2, ELK1 (Homo sapiens, UniProt P19419 1-428).
T2 sequence: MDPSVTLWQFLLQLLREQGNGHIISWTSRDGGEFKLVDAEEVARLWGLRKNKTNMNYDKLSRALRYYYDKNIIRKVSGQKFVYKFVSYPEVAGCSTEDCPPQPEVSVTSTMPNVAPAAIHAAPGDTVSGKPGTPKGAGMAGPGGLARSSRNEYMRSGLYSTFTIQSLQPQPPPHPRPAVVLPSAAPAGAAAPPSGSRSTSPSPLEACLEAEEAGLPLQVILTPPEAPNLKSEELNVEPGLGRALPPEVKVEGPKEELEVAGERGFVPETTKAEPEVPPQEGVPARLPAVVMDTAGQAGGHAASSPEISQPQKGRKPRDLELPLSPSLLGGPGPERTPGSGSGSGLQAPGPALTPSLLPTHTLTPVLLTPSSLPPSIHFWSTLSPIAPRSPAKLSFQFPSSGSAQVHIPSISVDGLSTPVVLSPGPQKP
The method, boiled down:
as §1

A further assay deals with T3, GABPA (Homo sapiens, UniProt Q06546 1-454).
T3 sequence: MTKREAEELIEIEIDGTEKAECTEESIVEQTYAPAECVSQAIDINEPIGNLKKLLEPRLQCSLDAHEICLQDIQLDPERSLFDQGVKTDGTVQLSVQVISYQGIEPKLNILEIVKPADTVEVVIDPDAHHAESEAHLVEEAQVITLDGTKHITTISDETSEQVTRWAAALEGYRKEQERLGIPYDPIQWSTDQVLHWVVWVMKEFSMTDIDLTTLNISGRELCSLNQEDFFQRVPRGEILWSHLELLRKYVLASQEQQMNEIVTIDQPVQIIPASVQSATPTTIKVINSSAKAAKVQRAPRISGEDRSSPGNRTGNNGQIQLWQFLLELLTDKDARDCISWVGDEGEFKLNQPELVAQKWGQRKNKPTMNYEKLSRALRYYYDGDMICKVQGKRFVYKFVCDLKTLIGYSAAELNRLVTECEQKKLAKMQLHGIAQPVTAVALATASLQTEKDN
The essentials:
as §1

The target in another assay is T4, ERG (Homo sapiens, UniProt P11308 1-479).
T4 sequence: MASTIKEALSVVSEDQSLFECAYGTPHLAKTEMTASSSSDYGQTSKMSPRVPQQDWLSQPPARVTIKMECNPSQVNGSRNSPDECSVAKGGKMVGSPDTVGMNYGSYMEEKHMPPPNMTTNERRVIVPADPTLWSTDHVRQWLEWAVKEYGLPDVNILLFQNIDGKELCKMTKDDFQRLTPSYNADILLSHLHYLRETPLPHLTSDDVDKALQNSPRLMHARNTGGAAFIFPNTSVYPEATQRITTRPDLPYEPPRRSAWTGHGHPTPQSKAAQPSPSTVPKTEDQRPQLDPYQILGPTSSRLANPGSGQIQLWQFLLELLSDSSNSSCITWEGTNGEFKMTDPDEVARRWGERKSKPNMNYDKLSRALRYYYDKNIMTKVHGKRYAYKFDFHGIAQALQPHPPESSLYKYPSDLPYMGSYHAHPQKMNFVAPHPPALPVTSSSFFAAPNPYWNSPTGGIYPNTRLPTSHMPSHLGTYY
The essentials: as §1

The target in the next assay is ELF1 (Homo sapiens, UniProt P32519 1-619). The method, boiled down: as §1
A further assay has as its target T5, EHF (Homo sapiens, UniProt Q9NZC4 1-300).
T5 sequence: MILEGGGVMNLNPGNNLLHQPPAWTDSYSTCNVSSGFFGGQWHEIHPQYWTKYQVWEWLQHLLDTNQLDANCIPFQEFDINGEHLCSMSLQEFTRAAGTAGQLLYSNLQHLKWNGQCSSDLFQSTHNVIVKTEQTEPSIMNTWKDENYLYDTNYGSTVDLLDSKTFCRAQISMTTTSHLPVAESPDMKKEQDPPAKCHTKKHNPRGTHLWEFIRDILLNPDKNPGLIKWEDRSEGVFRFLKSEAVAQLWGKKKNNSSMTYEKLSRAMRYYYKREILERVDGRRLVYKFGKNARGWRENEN
The method, boiled down:
as §1

In a further assay the target is SPI1 (Homo sapiens, UniProt P17947 1-270). The method, boiled down: as §1
The next assay addresses SPIB (Homo sapiens, UniProt Q01892 1-262). The essentials:
as §1

In a further assay the target is T6, ELK3 (Homo sapiens, UniProt P41970 1-407).
T6 sequence: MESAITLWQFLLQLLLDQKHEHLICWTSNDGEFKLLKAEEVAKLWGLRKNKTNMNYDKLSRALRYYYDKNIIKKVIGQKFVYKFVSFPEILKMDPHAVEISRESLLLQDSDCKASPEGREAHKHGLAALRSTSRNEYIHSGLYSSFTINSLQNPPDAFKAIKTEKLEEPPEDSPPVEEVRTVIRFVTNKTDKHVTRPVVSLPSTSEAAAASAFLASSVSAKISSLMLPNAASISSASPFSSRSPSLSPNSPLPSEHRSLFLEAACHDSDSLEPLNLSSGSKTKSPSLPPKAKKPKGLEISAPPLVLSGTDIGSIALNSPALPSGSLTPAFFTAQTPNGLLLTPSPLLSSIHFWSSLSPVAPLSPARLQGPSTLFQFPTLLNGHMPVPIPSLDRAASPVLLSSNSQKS
The method, boiled down:
as §1

Chain of ELF1 (P32519 whole entry): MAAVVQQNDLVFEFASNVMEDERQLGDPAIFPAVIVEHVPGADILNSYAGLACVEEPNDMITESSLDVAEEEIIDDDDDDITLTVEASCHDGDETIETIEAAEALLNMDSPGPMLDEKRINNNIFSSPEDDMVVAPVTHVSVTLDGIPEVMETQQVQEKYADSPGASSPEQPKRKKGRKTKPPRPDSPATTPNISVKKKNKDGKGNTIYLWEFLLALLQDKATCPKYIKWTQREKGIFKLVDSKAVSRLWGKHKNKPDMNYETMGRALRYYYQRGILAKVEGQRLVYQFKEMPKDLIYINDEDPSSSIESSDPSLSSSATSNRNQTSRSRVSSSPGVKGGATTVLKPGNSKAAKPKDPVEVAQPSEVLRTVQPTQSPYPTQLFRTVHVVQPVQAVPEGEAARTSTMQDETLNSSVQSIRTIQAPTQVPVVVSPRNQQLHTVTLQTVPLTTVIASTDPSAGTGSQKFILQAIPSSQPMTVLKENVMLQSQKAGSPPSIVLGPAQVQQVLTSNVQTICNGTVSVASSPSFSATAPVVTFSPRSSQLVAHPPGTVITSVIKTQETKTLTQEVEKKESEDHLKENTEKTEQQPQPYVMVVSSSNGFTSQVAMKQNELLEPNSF
Chain of SPIB (Q01892 whole entry): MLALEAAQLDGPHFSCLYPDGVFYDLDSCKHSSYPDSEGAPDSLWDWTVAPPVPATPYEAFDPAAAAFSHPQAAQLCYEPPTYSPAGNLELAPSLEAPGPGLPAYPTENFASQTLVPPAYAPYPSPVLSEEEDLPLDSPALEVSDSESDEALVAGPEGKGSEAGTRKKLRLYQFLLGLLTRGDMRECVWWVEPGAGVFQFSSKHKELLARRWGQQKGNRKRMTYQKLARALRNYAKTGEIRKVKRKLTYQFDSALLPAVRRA

As to CTTTGT, the binding signal with FLI1 was 1.34 fold enrichment (6-mer frequency, TF over GST control); in the assay with ELK1, 1.3 fold enrichment (6-mer frequency, TF over GST control); in the assay with GABPA, 1.2 fold enrichment (6-mer frequency, TF over GST control); in the assay with ERG, 1.27 fold enrichment (6-mer frequency, TF over GST control); with ELF1, 1.36 fold enrichment (6-mer frequency, TF over GST control); with EHF, 1.48 fold enrichment (6-mer frequency, TF over GST control). In addition, the binding signal with SPI1 is 1.36 fold enrichment (6-mer frequency, TF over GST control); with SPIB, 1.22 fold enrichment (6-mer frequency, TF over GST control); in the assay with ELK3, 1.29 fold enrichment (6-mer frequency, TF over GST control).

In the case of TATTGG, the binding signal with FLI1 was 1.12 fold enrichment (6-mer frequency, TF over GST control); in the assay with ELK1 it was 1.14 fold enrichment (6-mer frequency, TF over GST control); in the assay with GABPA it was 1.22 fold enrichment (6-mer frequency, TF over GST control); with ERG, 1.15 fold enrichment (6-mer frequency, TF over GST control); with ELF1, 1.22 fold enrichment (6-mer frequency, TF over GST control); with EHF it was 1.26 fold enrichment (6-mer frequency, TF over GST control). Moreover, the binding signal is 1.06 fold enrichment (6-mer frequency, TF over GST control) with SPI1; 1.24 fold enrichment (6-mer frequency, TF over GST control) with SPIB; 1.07 fold enrichment (6-mer frequency, TF over GST control) with ELK3.

Regarding GCTCCT, the binding signal in the assay with FLI1 is 1.54 fold enrichment (6-mer frequency, TF over GST control); with ELK1 it was 1.39 fold enrichment (6-mer frequency, TF over GST control); with GABPA, 1.52 fold enrichment (6-mer frequency, TF over GST control); with ERG, 1.32 fold enrichment (6-mer frequency, TF over GST control); with ELF1, 1.45 fold enrichment (6-mer frequency, TF over GST control); with EHF, 1.41 fold enrichment (6-mer frequency, TF over GST control). Besides, the binding signal with SPI1 is 1.4 fold enrichment (6-mer frequency, TF over GST control); with SPIB it was 1.46 fold enrichment (6-mer frequency, TF over GST control); with ELK3, 1.33 fold enrichment (6-mer frequency, TF over GST control).

For CTGATT, the binding signal with FLI1 is 1.18 fold enrichment (6-mer frequency, TF over GST control); with ELK1 it was 1.21 fold enrichment (6-mer frequency, TF over GST control); in the assay with GABPA it was 1.14 fold enrichment (6-mer frequency, TF over GST control); with ERG it was 1.2 fold enrichment (6-mer frequency, TF over GST control); in the assay with ELF1, 1.22 fold enrichment (6-mer frequency, TF over GST control); with EHF, 1.22 fold enrichment (6-mer frequency, TF over GST control). Also, the binding signal with SPI1 is 1.09 fold enrichment (6-mer frequency, TF over GST control); with SPIB, 1.21 fold enrichment (6-mer frequency, TF over GST control); with ELK3, 1.21 fold enrichment (6-mer frequency, TF over GST control).

Consider TACCTC, for which the binding signal is 1.25 fold enrichment (6-mer frequency, TF over GST control) with FLI1; 1.29 fold enrichment (6-mer frequency, TF over GST control) in the assay with ELK1; 1.33 fold enrichment (6-mer frequency, TF over GST control) with GABPA; 1.19 fold enrichment (6-mer frequency, TF over GST control) with ERG; 1.25 fold enrichment (6-mer frequency, TF over GST control) in the assay with ELF1; 1.2 fold enrichment (6-mer frequency, TF over GST control) with EHF. The binding signal was 1.27 fold enrichment (6-mer frequency, TF over GST control) in the assay with SPI1; 1.21 fold enrichment (6-mer frequency, TF over GST control) with SPIB; 1.27 fold enrichment (6-mer frequency, TF over GST control) with ELK3.

As to ATCTAT, the binding signal was 1.15 fold enrichment (6-mer frequency, TF over GST control) in the assay with FLI1; 1.14 fold enrichment (6-mer frequency, TF over GST control) with ELK1; 1.17 fold enrichment (6-mer frequency, TF over GST control) with GABPA; 1.09 fold enrichment (6-mer frequency, TF over GST control) with ERG; 1.16 fold enrichment (6-mer frequency, TF over GST control) with ELF1; 1.12 fold enrichment (6-mer frequency, TF over GST control) in the assay with EHF. Besides, the binding signal was 1.09 fold enrichment (6-mer frequency, TF over GST control) with SPI1; 1.15 fold enrichment (6-mer frequency, TF over GST control) with SPIB; 1.13 fold enrichment (6-mer frequency, TF over GST control) with ELK3.

Take TGTTGC: the binding signal was 1.33 fold enrichment (6-mer frequency, TF over GST control) in the assay with FLI1; 1.32 fold enrichment (6-mer frequency, TF over GST control) with ELK1; 1.33 fold enrichment (6-mer frequency, TF over GST control) in the assay with GABPA; 1.3 fold enrichment (6-mer frequency, TF over GST control) with ERG; 1.31 fold enrichment (6-mer frequency, TF over GST control) with ELF1; 1.3 fold enrichment (6-mer frequency, TF over GST control) with EHF. Also, the binding signal was 1.33 fold enrichment (6-mer frequency, TF over GST control) with SPI1; 1.35 fold enrichment (6-mer frequency, TF over GST control) with SPIB; 1.4 fold enrichment (6-mer frequency, TF over GST control) with ELK3.

(Values after publication PMC7862700, “An all-to-all approach to the identification of sequence-specific readers for epigenetic DNA modifications on cytosine”.)
